Data on 80 compounds can be found in PubChem BioAssay AID1259421 (Broad Institute, 2018).

“And” between values parts separate entries of the source, which are not always exact repeats. Equal values may be shown once. Hit rate of the full screen: of about 6,400 compounds, about 610 (9.5%) were called active. The sample holds actives, similar compounds and a random draw of the others, so the mix is not that of the screen. No stated cut-off is given here; in the data, active means activity change below about -70%; inconclusive means no clear call, values can overlap the other calls; inactive means above that. Some compounds were tested as several samples or in several runs, with calls that do not always agree.

This experiment can be described thus: T. gondii ME49Luc in HeLa cells, luciferase assay, 72 h, no IFN-y (AID 1259421). The settings on record: stronger effect = lower value, concentration not given here.
In the case of `CCCCC(=O)O[C@H]1CC[C@H]2[C@@H]3CCc4cc(O)ccc4[C@H]3CC[C@]12C`, the activity change, negative = inhibition is -58.1% (inactive).
For `CN(Cc1cnc2nc(N)nc(N)c2n1)c1ccc(C(=O)N[C@@H](CCC(=O)O)C(=O)O)cc1` the value was -80.9% (active) and -28.7% (inactive).
Under `CCCCN(CCCC)C(=O)CN1C[C@H](c2ccc3c(c2)OCO3)[C@@H](C(=O)O)[C@@H]1c1ccc(OC)cc1` stands 2.8% (inactive); under `COC(=O)C[C@H]1C(C)(C)C(=O)[C@@H]2CC3=C(CC[C@]4(C)C3=CC(=O)O[C@H]4c3ccoc3)[C@@]1(C)C2=O`, 16.4% (inactive); under `Nc1cc(C(F)(F)F)c(-c2cc(N3CCOCC3)nc(N3CCOCC3)n2)cn1`, -70.3% (active).
Under `N#Cc1cc(I)c(O)c([N+](=O)[O-])c1` stands 10.2% (inactive).
On to `Clc1ccc(C(Cn2ccnc2)OCc2ccsc2Cl)c(Cl)c1` (stereo not given), for which the activity change, negative = inhibition was -28.7% (inactive) and -2.79% (inactive).
For `C[C@H](NC(=O)[C@@H](O)c1cc(F)cc(F)c1)C(=O)N[C@@H]1C(=O)N(C)c2ccccc2-c2ccccc21` the value was 26.6% (inactive).
For `CN(C)CCCO[C@H]1[C@@H](C(O)CO)OC2OC(C)(C)O[C@@H]21` (stereo not given in full) the value was 4.68% (inactive); for `C=C1/C(=C\C=C2/CCC[C@]3(C)[C@@H]([C@H](C)CCCC(O)(C(F)(F)F)C(F)(F)F)CC[C@@H]23)C[C@@H](O)C[C@@H]1O`, 7.67% (inactive); for `O=C(O)c1cc2cccc([N+](=O)[O-])c2[nH]1`, 8.58% (inactive).
Under `COc1cc2c(cc1OC)C(=O)CC2` stands 4.96% (inactive); under `NC1=N[C@@]2(c3cc(NC(=O)c4ccc(F)cn4)ccc3F)COC[C@@H]2CS1`, -4.81% (inactive); under `CN1CCN(C(=O)C2C3CCC(O3)C2C(=O)O)CC1` (stereo not given), 3.27% (inactive).
As for `CCCCCCOc1nsnc1C1=CCCN(C)C1`, the activity change, negative = inhibition was -26.8% (inactive).
`O=C(Nc1cn[nH]c1-c1nc2ccc(CN3CCOCC3)cc2[nH]1)NC1CC1`: the activity change, negative = inhibition was -84.3% (active).
Under `COc1ccc(-c2cc(=O)c3c(O)c(OC)c(O[C@H]4O[C@H](CO[C@@H]5O[C@@H](C)[C@H](O)[C@@H](O)[C@H]5O)[C@@H](O)[C@H](O)[C@H]4O)cc3o2)cc1` stands 15.1% (inactive).
For `CC1(COc2ccc(CC3SC(=O)NC3=O)cc2)CCCCC1` (stereo not given) the value was 54.6% (inactive) and 38.2% (inactive); for `COc1cccc(CCc2ccccc2OCC[C@@H]2C[C@@H](O)CN2C)c1`, -6.08% (inactive) and -38.5% (inactive).
Turning to `COc1c(O)cccc1O`, the activity change, negative = inhibition was 9.75% (inactive).
Under `CN(C)c1ccc(C(=O)NCCCCCCC(=O)NO)cc1` stands -59.9% (inactive) and -86.2% (active) and -94.9% (active).
For `c1ccc(-c2nc3ccccc3[nH]2)cc1` the value was 279% (inactive); for `CSCC1CN(/N=C/c2ccc([N+](=O)[O-])o2)C(=O)O1` (stereo not given), 3.31% (inactive).
In the case of `O=C(CCCCCCNC(=O)c1cnc(N(c2ccccc2)c2ccccc2)nc1)NO`, the activity change, negative = inhibition was -10.9% (inactive).
Consider `CCCCCCC(=O)OC1CC(C)(C)NC(C)(C)C1`, for which the activity change, negative = inhibition is 10.7% (inactive) and -2.86% (inactive).
Under `CS(=O)(=O)Nc1ccc2oc3c(OC(F)F)ccc(C(=O)Nc4c(Cl)cncc4Cl)c3c2c1` stands 27.8% (inactive).
For `C[C@]12CCc3occc3C1CC[C@@]13C[C@@H](CCC12)[C@@](O)(CO)C3` (stereo not given in full) the value was -13.6% (inactive); for `CC(NCC(O)CP(=O)(O)CC1CCCCC1)c1ccc(Cl)c(Cl)c1` (stereo not given), -2.11% (inactive); for `CC1(C)O[C@H]2CC(=O)OC[C@]23[C@H]2CC[C@@]4(C)[C@H](c5ccoc5)OC(=O)[C@H]5O[C@]54[C@]2(C)C(=O)C[C@@H]13`, 7.46% (inactive).
For `CC1(C)O[C@@H]2CC3C4C[C@H](F)C5=CC(=O)C=C[C@]5(C)[C@@]4(F)[C@@H](O)C[C@]3(C)[C@]2(C(=O)CO)O1` (stereo not given in full) the value was -11.6% (inactive); for `Oc1ccc(-c2nc(-c3ccc(F)cc3)c(-c3ccncc3)[nH]2)cc1`, -91.7% (active) and -92.7% (active); for `NC(Cc1ccc(F)cc1)C(=O)O` (stereo not given), 2.32% (inactive).
On to `CCc1ccc(OCc2ccccc2C(=O)Nc2ccc3nc(C)cc(N)c3c2)cc1`, for which the activity change, negative = inhibition is -82.4% (active).
Under `CC(C)(C#N)c1ccc(N2C(=O)OCc3cnc4ccc(-c5cnc6ccccc6c5)cc4c32)cc1` stands -90.7% (active); under `COc1nccc(-c2c(-c3ccc(F)cc3)ncn2C2CCC(O)CC2)n1` (stereo not given), -77.2% (active).
For `CC(C)Cc1sc(N)nc1-c1ccc(P(=O)(O)O)o1` the value was 7.23% (inactive); for `CO/N=C(\C(=O)N[C@@H]1C(=O)N2C(C(=O)OCOC(=O)C(C)(C)C)=C(C)CS[C@H]12)c1csc(N)n1`, 21.8% (inactive); for `CCCC(=O)Oc1ccc2[nH]c(C(=O)c3cc4ccccc4[nH]3)cc2c1`, 5.11% (inactive).
Under `CN1CCN(C2=Cc3ccccc3Oc3ccc(Cl)cc32)CC1` stands -2.4% (inactive) and 14.5% (inactive).
`Nc1cc(-c2ccncc2)c[nH]c1=O`: the activity change, negative = inhibition was 3.96% (inactive) and 3.4% (inactive).
Under `CC(=O)CC(=O)O` stands -0.799% (inactive).
As to `O=C(/C=C/c1ccccc1)c1ccc(O)cc1O`, the activity change, negative = inhibition was 65.1% (inactive).
For `COc1cc(N2CCC(N)CC2)ccc1Nc1ncc(Cl)c(-c2c[nH]c3ccccc23)n1` the value was -81% (active); for `CC/C=C\C/C=C\C/C=C\CCCCCCCC(=O)O`, 11.4% (inactive).
Take `O=C1c2ccccc2C(=O)C1c1ccccc1`: the activity change, negative = inhibition was -3.55% (inactive).
Under `CNc1cc(OC)c(C(=O)N[C@@H]2CCN(Cc3ccccc3)[C@H]2C)cc1Cl` stands 15.3% (inactive); under `C[C@H]1[C@H](C)CC[C@]2(C(=O)O)CC[C@]3(C)C(=CCC4[C@@]5(C)C[C@@H](O)[C@H](O)[C@@](C)(CO)C5CC[C@]43C)[C@H]12` (stereo not given in full), 14.3% (inactive).
Under `COc1cccc(Nc2c(C(N)=O)cnc3c(C)cc(S(=O)(=O)c4cccc(C(=O)N(C)C)c4)cc23)c1` stands -9.54% (inactive); under `COc1ccc2c(c1)OCC(Cc1ccc(OC)c(O)c1)C2=O` (stereo not given), -61% (inactive); under `C[C@H]1[C@@H](O)O[C@@H]2O[C@@]3(C)CC[C@H]4[C@H](C)CC[C@@H]1[C@@]24OO3`, -93.7% (active).
For `CCOCCn1c(N2CCCN(C)CC2)nc2ccccc21` the value was 16.4% (inactive); for `O=[Si]=O`, 10.7% (inactive); for `CCN(CC)CCCCC1CCN(CC(=O)N2c3ccccc3C(=O)Nc3cccnc32)CC1`, 11.7% (inactive) and 11.5% (inactive).
In the case of `C=CC(C)(O)CCC=C(C)C` (stereo not given), the activity change, negative = inhibition was 11.3% (inactive).
For `CNC(=O)[C@@H](NC(=O)[C@H](CC(C)C)[C@H](O)C(=O)NO)C(C)(C)C` the value was 11.5% (inactive); for `O=C(O)c1ccc(NC(=O)[C@H](Cc2ccc(O)cc2)NC(=O)c2ccccc2)cc1`, 10.1% (inactive).
For `Cc1cnc(Nc2ccc(N3CCN(C)CC3)cc2)nc1Nc1cccc(S(=O)(=O)NC(C)(C)C)c1` the value was -76.6% (active).
Regarding `Cc1ccc2c(Br)cc(Br)c(OC(=O)c3ccccc3)c2n1`, the activity change, negative = inhibition was -89.9% (active).
For `NS(=O)(=O)c1ccc(N=Cc2c(O)[nH]c3ccccc23)cc1` the value was 13.4% (inactive); for `Cc1nc(N)sc1-c1ccnc(Nc2ccc(N3CCOCC3)cc2)n1`, -80.3% (active); for `Nc1ncnc2c1ncn2C1O[C@H](COP(=O)(O)O)[C@@H](O)[C@H]1O` (stereo not given in full), 13.1% (inactive).
For `C=CCOC(Cn1ccnc1)c1ccc(Cl)cc1Cl` (stereo not given) the value was 26.1% (inactive) and 17.1% (inactive); for `CO[C@H]1C[C@H]2CC[C@@H](C)[C@@](O)(O2)C(=O)C(=O)N2CCCC[C@H]2C(=O)O[C@H]([C@H](C)C[C@@H]2CC[C@H](OC(=O)C(C)(CO)CO)[C@H](OC)C2)CC(=O)[C@H](C)/C=C(\C)[C@@H](O)[C@@H](OC)C(=O)[C@H](C)C[C@H](C)/C=C/C=C/C=C/1C`, 9.08% (inactive).
Turning to `CN1CCN(c2ccc3nc(-c4c(N)c5c(F)cccc5[nH]c4=O)[nH]c3c2)CC1`, the activity change, negative = inhibition was -36.1% (inactive) and -79.7% (active).
For `CC(=O)OC1C(=O)C2(C)C(O)CC3OCC3(OC(C)=O)C2C(OC(=O)c2ccccc2)C2(O)CC(OC(=O)C(O)C(NC(=O)c3ccccc3)c3ccccc3)C(C)=C1C2(C)C` (stereo not given) the value was -87.7% (active); for `COC(=O)C(c1ccccc1Cl)N1CCc2sccc2C1` (stereo not given), 6.54% (inactive); for `Cc1cc(C2CCCCC2)n(O)c(=O)c1`, -76.5% (active) and -74.6% (active) and -92.8% (active).
Under `CC(=O)O[C@]1(C(C)=O)CCC2C3C=C(C)C4=CC(=O)CC[C@]4(C)C3CC[C@@]21C` (stereo not given in full) stands 9.66% (inactive).
Under `COc1ccc(-c2oc3ccccc3c(=O)c2O)cc1OC` stands 17.9% (inactive); under `CN(C)C1C(=O)C(C(N)=O)C(=O)C2(O)C(=O)C3C(=O)c4c(O)ccc(Cl)c4C(O)C3CC12` (stereo not given), 321% (inactive); under `OC(c1ccccc1)(c1ccccc1)C12CC[N+](CCOCc3ccccc3)(CC1)CC2`, 13.9% (inactive).
With `COc1cc(/C=C/C(=O)O)cc(OC)c1O`, the activity change, negative = inhibition was -2.18% (inactive).
For `Nc1nc2c(cnn2CCc2ccccc2)c2nc(-c3ccco3)nn12` the value was 16.9% (inactive) and 59.6% (inactive).
For `NC(N)=NCCC[C@@H](N)C(=O)O` the value was 13.4% (inactive); for `COC(=O)N1CCN(Cc2cccc(NC(=O)Nc3ccc(C)nc3)c2F)CC1`, 9.25% (inactive).
For `CC(C)(C(=O)NCC(F)(F)C(F)(F)F)C(=O)N[C@@H]1C(=O)Nc2ccccc2-c2ccccc21` the value was -88.1% (active); for `CN1CCc2nc(C(=O)N[C@H]3C[C@H](C(=O)N(C)C)CC[C@@H]3NC(=O)C(=O)Nc3ccc(Cl)cn3)sc2C1`, 9.11% (inactive).
Consider `CC(=O)NC1[C@@H](O)OC(CO)[C@@H](O)[C@H]1O` (stereo not given in full), for which the activity change, negative = inhibition was 16% (inactive).
Under `C[C@H](NC(=O)/C(C#N)=C/c1ccc(O)c(O)c1)c1ccccc1` stands 13.8% (inactive) and 32.8% (inactive); under `CC(=O)[C@H]1CCC2C3C[C@H](C)C4=CC(=O)CC[C@]4(C)C3[C@@H](O)C[C@@]21C` (stereo not given in full), -2.39% (inactive).
